Laboratory results taken from PubChem BioAssay AID1159580 (chemical genetic matrix, 2015).
Hit rate of the full screen: of about 5,500 compounds, about 2,000 (36%) were called active. About 18% were inconclusive and are not listed. Rule as the data show it: active = normalized growth mostly below about 0.91 (no sharp cut-off); inconclusive = no clear call, values can overlap the other calls; inactive = mostly above about 0.92. The list shows a part of the results.

Experiment: chemical genetic growth profiling, strain panel (AID 1159580);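 also: tested at 20 µM; growth read once vehicle control cultures reached saturation at 30 °C; 1 = growth at the plate median or of vehicle wells; lower values mean less growth of the strain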
Conditions: growth OD

Measured: normalized growth

NNC(=O)c1ccncc1
inactive: S. cerevisiae deletion strains, locus YJR075W, strain HOC1, hits give low values 1.01 | S. cerevisiae deletion strains, locus YKL009W, strain mrt4, hits give low values 0.98 | S. cerevisiae deletion strains, locus YKL068W, hits give low values 0.992 | S. cerevisiae deletion strains, locus YKL085W, strain MDH1 (second series), hits give low values 0.991 | S. cerevisiae deletion strains, locus YKL085W, strain MDH1, hits give low values 0.991 | S. cerevisiae deletion strains, locus YKL160W, strain elf1, hits give low values 1.04 | S. cerevisiae deletion strains, locus YKL190W, strain CNB1, hits give low values 0.992 | S. cerevisiae deletion strains, locus YKR001C, strain vps1, hits give low values 0.993 | S. cerevisiae deletion strains, locus YKR026C, strain gcn3, hits give low values 1.01 | S. cerevisiae deletion strains, locus YKR091W, strain srl3, hits give low values 1 | S. cerevisiae deletion strains, locus YLL001W, strain dnm1, hits give low values 1.03 | S. cerevisiae deletion strains, locus YLL026W, hits give low values 1.03 | S. cerevisiae deletion strains, locus YLL041C, strain sdh2, hits give low values 1 | S. cerevisiae deletion strains, locus YLR027C, strain aat2, hits give low values 1.03 | S. cerevisiae deletion strains, locus YLR039C, strain RIC1, hits give low values 1.05 | S. cerevisiae deletion strains, locus YLR058C, strain SHM2, hits give low values 1.01 | S. cerevisiae deletion strains, locus YLR102C, strain apc9, hits give low values 0.998 | S. cerevisiae deletion strains, locus YLR113W, strain HOG1, hits give low values 1.01 | S. cerevisiae deletion strains, locus YLR221C, strain rsa3, hits give low values 0.986 | S. cerevisiae deletion strains, locus YLR258W, strain gsy2, hits give low values 0.99 | S. cerevisiae deletion strains, locus YLR262C, strain YPT6 (second series), hits give low values 1.03 | S. cerevisiae deletion strains, locus YLR262C, strain YPT6, hits give low values 1.01 | S. cerevisiae deletion strains, locus YLR268W, strain sec22, hits give low values 0.991 | S. cerevisiae deletion strains, locus YLR320W, strain mms22, hits give low values 0.986 | S. cerevisiae deletion strains, locus YLR330W, strain CHS5, hits give low values 1.01 | S. cerevisiae deletion strains, locus YLR342W, strain FKS1 (second series), hits give low values 1.01 | S. cerevisiae deletion strains, locus YLR342W, strain FKS1, hits give low values 1.02 | S. cerevisiae deletion strains, locus YLR357W, strain rsc2, hits give low values 0.998 | S. cerevisiae deletion strains, locus YLR370C, strain arc18, hits give low values 1.02 | S. cerevisiae deletion strains, locus YLR371W, strain rom2, hits give low values 0.988 | S. cerevisiae deletion strains, locus YLR384C, strain iki3, hits give low values 1.01 | S. cerevisiae deletion strains, locus YLR418C, strain cdc73, hits give low values 0.964 | S. cerevisiae deletion strains, locus YML016C, strain PPZ1, hits give low values 1.01 | S. cerevisiae deletion strains, locus YML032C, strain rad52, hits give low values 0.995 | S. cerevisiae deletion strains, locus YML120C, strain ndi1, hits give low values 1.06 | S. cerevisiae deletion strains, locus YML124C, strain tub3, hits give low values 0.988 | S. cerevisiae deletion strains, locus YMR058W, strain fet3, hits give low values 1.04 | S. cerevisiae deletion strains, locus YMR078C, strain ctf18, hits give low values 1 | S. cerevisiae deletion strains, locus YMR125W, strain sto1, hits give low values 1.02 | S. cerevisiae deletion strains, locus YMR129W, hits give low values 1 | S. cerevisiae deletion strains, locus YMR205C, strain PFK2, hits give low values 1.03 | S. cerevisiae deletion strains, locus YMR223W, strain ubp8, hits give low values 0.974 | S. cerevisiae deletion strains, locus YMR231W, strain pep5, hits give low values 0.995 | S. cerevisiae deletion strains, locus YMR307W, strain GAS1, hits give low values 0.997 | S. cerevisiae deletion strains, locus YNL067W, strain RPL9B, hits give low values 0.996 | S. cerevisiae deletion strains, locus YNL071W, strain lat1, hits give low values 0.996 | S. cerevisiae deletion strains, locus YNL153C, strain GIM3, hits give low values 1.01 | S. cerevisiae deletion strains, locus YNL183C, strain NPR1, hits give low values 0.948 | S. cerevisiae deletion strains, locus YNL209W, strain ssb2, hits give low values 1 | S. cerevisiae deletion strains, locus YNL233W, strain BNI4, hits give low values 1.01 | S. cerevisiae deletion strains, locus YNL248C, strain rpa49, hits give low values 0.988 | S. cerevisiae deletion strains, locus YNL250W, strain rad50, hits give low values 0.977 | S. cerevisiae deletion strains, locus YNL271C, strain bni1, hits give low values 0.985 | S. cerevisiae deletion strains, locus YNL298W, strain CLA4, hits give low values 0.986 | S. cerevisiae deletion strains, locus YNL307C, strain MCK1, hits give low values 0.995 | S. cerevisiae deletion strains, locus YNL322C, strain KRE1 (second series), hits give low values 1.02 | S. cerevisiae deletion strains, locus YNR049C, strain mso1, hits give low values 1.01 | S. cerevisiae deletion strains, locus YNR052C, strain pop2, hits give low values 1 | S. cerevisiae deletion strains, locus YOL012C, strain htz1 0.873 | S. cerevisiae deletion strains, locus YOL147C, strain pex11, hits give low values 0.994 | S. cerevisiae deletion strains, locus YOR001W, strain rrp6, hits give low values 1.03 | S. cerevisiae deletion strains, locus YOR061W, strain CKA2, hits give low values 1.02 | S. cerevisiae deletion strains, locus YOR069W, strain VPS5, hits give low values 1 | S. cerevisiae deletion strains, locus YOR070C, strain gyp1, hits give low values 1 | S. cerevisiae deletion strains, locus YOR080W, strain dia2, hits give low values 1.01 | S. cerevisiae deletion strains, locus YOR083W, strain WHI5, hits give low values 1 | S. cerevisiae deletion strains, locus YOR106W, strain vam3, hits give low values 1.04 | S. cerevisiae deletion strains, locus YOR136W, strain idh2, hits give low values 0.998 | S. cerevisiae deletion strains, locus YOR144C, strain elg1, hits give low values 0.994 | S. cerevisiae deletion strains, locus YOR184W, strain ser1, hits give low values 0.981 | S. cerevisiae deletion strains, locus YOR231W, strain MKK1, hits give low values 0.992 | S. cerevisiae deletion strains, locus YOR265W, strain rbl2, hits give low values 1.01 | S. cerevisiae deletion strains, locus YOR270C, strain vph1, hits give low values 1 | S. cerevisiae deletion strains, locus YOR290C, strain snf2, hits give low values 0.965 | S. cerevisiae deletion strains, locus YOR316C, strain cot1, hits give low values 0.997 | S. cerevisiae deletion strains, locus YPL051W, strain arl3, hits give low values 1.02 | S. cerevisiae deletion strains, locus YPL055C, strain LGE1, hits give low values 1.01 | S. cerevisiae deletion strains, locus YPL078C, strain atp4, hits give low values 1.06 | S. cerevisiae deletion strains, locus YPL106C, strain sse1, hits give low values 1.01 | S. cerevisiae deletion strains, locus YPL240C, strain hsp82, hits give low values 1.02 | S. cerevisiae deletion strains, locus YPL256C, strain CLN2, hits give low values 0.966 | S. cerevisiae deletion strains, locus YPR119W, strain clb2, hits give low values 0.987 | S. cerevisiae deletion strains, locus YPR141C, strain kar3, hits give low values 0.99 | S. cerevisiae deletion strains, locus YPR163C, strain tif3, hits give low values 0.987 | S. cerevisiae deletion strains, locus YPR167C, strain met16, hits give low values 0.981 | S. cerevisiae deletion strains, strain wtn01, hits give low values 0.98 | S. cerevisiae strains, strain wild type, hits give low values 1
